Test [1] in a line: qHTS assay to identify small molecule agonists of the constitutive androstane receptor (CAR) signaling pathway - cell viability counter screen (AID 1224836). Also: nearly all actives have a fitted effect of over 45% in size. Summed up: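 Counter screen multiplexed with the CAR reporter readout: HepG2 cells co-transfected with hCAR and the CYP2B6-2.2kb construct receive a 15-concentration compound series and 0.75 uM PK11195 (final), then CellTiter-Fluor fluorescence is read after 23 h.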
(qHTS replaces the single test concentration by a dilution series.)

A short description of test [2]: qHTS assay to identify small molecule antagonists of the constitutive androstane receptor (CAR) signaling pathway - cell viability counter screen (AID 1224837). Also: nearly all actives have a fitted effect of over 45% in size. The method, boiled down:
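In quantitative HTS format, compounds at 15 concentrations were applied to HepG2 cells double-transfected with hCAR and CYP2B6-2.2kb under 50 nM CITCO stimulation; live-cell protease activity was read after 23 hr via CellTiter-Fluor.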

The target of test [3] is Nuclear receptor subfamily 1 group I member 3 (Homo sapiens) (UniProt Q14994). The test is described as follows: qHTS assay to identify small molecule antagonists of the constitutive androstane receptor (CAR) signaling pathway (AID 1224838). Also: nearly all actives have a fitted effect of over 40% in size. The method, boiled down:
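CITCO-stimulated (50 nM final) HepG2 cells stably transfected with hCAR and CYP2B6-2.2kb luciferase were exposed to compounds at 15 concentrations for 24 h at 37 C/5% CO2. A luciferase reagent was added and luminescence recorded after 30 min.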

For test [4] the target is unchanged. Kind of test: qHTS assay to identify small molecule agonists of the constitutive androstane receptor (CAR) signaling pathway (AID 1224839). Also: nearly all actives have a fitted effect of over 15% in size. Also: potency is read from the fitted curve at half-maximal effect. Summed up:
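A 15-concentration quantitative screen uses HepG2 cells co-transfected stably with human CAR and CYP2B6-2.2kb reporter. Treatment lasts 24 h with 0.75 uM PK11195 final present; ONE-Glo luminescence is the signal.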

The nature of test [5]: qHTS assay to identify small molecule antagonists of the estrogen related receptor signaling pathway with the pleiotropic PPARgamma coactivator (PGC) from Tox21 10K library - cell viability counter screen (AID 1224840; active = well fitted cell-killing curve with a large enough effect in the repeat runs, not every such curve was filed as active; also: nearly all actives have a fitted effect of over 40% in size; also: potency is read from the fitted curve at half-maximal effect). The method, boiled down:
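Viability counter screen, PGC/ERR cells: 17.5 h compound exposure at 37 C, CellTiter-Fluor fluorescence endpoint.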

Test [6] is described as follows: qHTS assay to identify small molecule antagonists of the estrogen related receptor signaling pathway with the pleiotropic PPARgamma coactivator (PGC) from Tox21 10K library (AID 1224841; call rule not given here; also: actives are mostly falling curves and most rising ones were filed inactive; nearly all actives have a fitted effect of over 50% in size). The method, boiled down: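 In the PGC/ERR line, DMSO solutions of test chemicals are pin-delivered to 2,000 cells/well six hours after dispensing. Following eighteen hours' incubation, One-Glo reagent is added and luminescence recorded.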

A short description of test [7]: qHTS assay to identify small molecule agonists of the estrogen related receptor signaling pathway with the pleiotropic PPARgamma coactivator (PGC) from Tox21 10K library (AID 1224842). Also: nearly all actives have a fitted effect of over 15% in size. Also: potency is read from the fitted curve at half-maximal effect. Summed up:
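Luminescence from One-Glo (30 min, room temperature) measured after PGC/ERR cells had 18 h at 37 C with pinned compound (23 nL in DMSO). Cells had been seeded at 2,000 per well and pre-incubated 6 h.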

Test [8] in a line: qHTS assay to identify small molecule agonists of H2AX (AID 1224845; active = well fitted activation curve with a large enough effect in the signal ratio in the repeat runs, not every such curve was filed as active; the % refers to the signal ratio). Summed up:
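Phospho-H2AX Ser139 measured by HTRF (ex 320 nm; em 665 and 620 nm) after 24 hr antibody incubation. Compounds, 15 concentrations, 0.76% DMSO, were applied to CHO-K1 cells for 3hr at 37C before lysis.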

Test [9] in a line: qHTS assay to identify small molecule antagonists of the estrogen related receptor (ERR) signaling pathway from Tox21 library (AID 1224848). Also: nearly all actives have a fitted effect of over 50% in size. The method, boiled down: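 ERR cell line, 2,000 cells/well. 6 h settle, then compound (DMSO) added; 18 h at 37 C; ONE-Glo luminescence after 30 min RT.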
A short description of test [10]: qHTS assay to identify small molecule agonists of the estrogen related receptor (ERR) signaling pathway from Tox21 library (AID 1224849; calls by dose curve; also: nearly all actives have a fitted effect of over 15% in size). Conditions: ERR reporter cell line, ONE-Glo luciferase, 18 h. Summed up: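 Reporter cells (ERR, NTP source) treated with Tox21 10K compounds 18 h, 37 C. Readout: ONE-Glo luminescence, 30 min RT.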
Test [11] can be described thus: qHTS RealTime-Glo MT Cell Viability Assay in HepG2 cells - 24 hour (AID 1224867). Also: nearly all actives have a fitted effect of over 50% in size. The method, boiled down:
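Tox21 10K library screened in qHTS format on HepG2 cells carrying RealTime-Glo reagents. Compounds were added after a 5 h preincubation, and the luminescent signal from continuous culture was measured repeatedly during 40 h treatment.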

Test [12] is described as follows: qHTS RealTime-Glo MT Cell Viability Assay in HEK293 cells - 32 hour (AID 1224868). Also: top concentration of the series differs between compounds; nearly all actives have a fitted effect of over 50% in size. Summed up: (§1)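 Luminescence generated by NanoLuc from substrate produced by living HEK293 cells served as the viability signal. Each value reflects the reading at its stated time point during continuous 40 h compound exposure at 37 C.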
Test [13] in a line: A CellTox Green Cytotoxicity Assay to monitor cytotoxicity in HEK293 cells - 0 hour (AID 1224869). Also: nearly all actives have a fitted effect of over 50% in size. The method, boiled down:
(§2)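 Homogeneous no-lysis format: HEK293 cell suspension mixed with CellTox Green reagent, seeded, incubated 5 h at 37 C/5% CO2, then dosed by pintool with compound in DMSO.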

Test [14] can be described thus: qHTS RealTime-Glo MT Cell Viability Assay in HepG2 cells - 40 hour (AID 1224870). Also: nearly all actives have a fitted effect of over 50% in size. Summed up: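 Real-time viability: cells seeded at 600 per well together with NanoLuc and cell-permeant prosubstrate, compounds added after 5 h incubation. Luminescence tracked at 0, 8, 16, 24, 32 and 40 h of exposure.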
A short description of test [15]: A CellTox Green Cytotoxicity Assay to monitor cytotoxicity in HEK293 cells - 40 hour (AID 1224871). Also: nearly all actives have a fitted effect of over 45% in size. Also: potency is read from the fitted curve at half-maximal effect. Summed up: as §2
A short description of test [16]: qHTS RealTime-Glo MT Cell Viability Assay in HEK293 cells - 16 hour (AID 1224872). Also: nearly all actives have a fitted effect of over 50% in size. Also: potency is read from the fitted curve at half-maximal effect. The method, boiled down:
as §1

Test [17] concerns the target Thyrotropin receptor (Homo sapiens) (UniProt P16473). Kind of test: qHTS assay to identify small molecule agonists of the thyroid stimulating hormone receptor (TSHR) signaling pathway (AID 1224843; calls by dose curve; also: nearly all actives have a fitted effect of over 45% in size). Summed up: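 A cell-based cAMP HTRF format was run in TSHR-transfected HEK293 cells, 800 per well. Treatment: 30 min, room temperature. Detection: 1 h with labelled cAMP and anti-cAMP cryptate. Concentration-response over 15 points, three replicates.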

A short description of test [18]: qHTS assay to identify small molecule agonists of the hypoxia (HIF-1) signaling pathway (AID 1224846; active = well fitted activation curve with a large enough effect in the signal ratio in the repeat runs, not every such curve was filed as active; the % refers to the signal ratio). Summed up: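 In ME-180 cells bearing an HRE-bla construct, 17 h treatment with DMSO-dissolved compounds at 37C was followed by CCF4-AM loading to quantify reporter induction.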
Test [19] is described as follows: qHTS assay to identify small molecule agonists of H2AX - cell viability counter screen (AID 1224847; calls by dose curve; also: nearly all actives have a fitted effect of over 30% in size; also: potency is read from the fitted curve at half-maximal effect). The method, boiled down: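 We seed wild-type CHO-K1 cells overnight, treat them for 3 hr at 37C with compounds in 15-concentration series, and quantify remaining viability by CellTiter-Glo luminescence.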
A short description of test [20]: qHTS assay to identify small molecule agonists of the hypoxia (HIF-1) signaling pathway - cell viability counter screen (AID 1224844; calls by dose curve; also: nearly all actives have a fitted effect of over 50% in size; also: potency is read from the fitted curve at half-maximal effect). The method, boiled down: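 Same wells as the HIF-1 reporter screen; ME-180 cells carrying HRE-bla, 17 hr treatment at 37C; CellTiter-Glo luminescence read after 30 min at room temperature.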

Several values for one entry are separate records, joined by “and”; a condition that tells them apart may be missing. Identical values can stand only once. A number with no mark means an inactive call. Inconclusive results are not listed. Activity calls are given as the source filed them. Unless noted, calls follow the shape of the dose curve; as a rule, active = well fitted curve in the direction sought with a large enough effect in the repeat runs; inconclusive = weak or mixed curves; inactive = no such curve, though single readings can be large; an effect the other way counts as inactive or inconclusive.
% is scaled to controls: 0 for no effect and ±100 for the full control effect.

Sequence of Thyrotropin receptor (Homo sapiens) (P16473 whole entry, looked up): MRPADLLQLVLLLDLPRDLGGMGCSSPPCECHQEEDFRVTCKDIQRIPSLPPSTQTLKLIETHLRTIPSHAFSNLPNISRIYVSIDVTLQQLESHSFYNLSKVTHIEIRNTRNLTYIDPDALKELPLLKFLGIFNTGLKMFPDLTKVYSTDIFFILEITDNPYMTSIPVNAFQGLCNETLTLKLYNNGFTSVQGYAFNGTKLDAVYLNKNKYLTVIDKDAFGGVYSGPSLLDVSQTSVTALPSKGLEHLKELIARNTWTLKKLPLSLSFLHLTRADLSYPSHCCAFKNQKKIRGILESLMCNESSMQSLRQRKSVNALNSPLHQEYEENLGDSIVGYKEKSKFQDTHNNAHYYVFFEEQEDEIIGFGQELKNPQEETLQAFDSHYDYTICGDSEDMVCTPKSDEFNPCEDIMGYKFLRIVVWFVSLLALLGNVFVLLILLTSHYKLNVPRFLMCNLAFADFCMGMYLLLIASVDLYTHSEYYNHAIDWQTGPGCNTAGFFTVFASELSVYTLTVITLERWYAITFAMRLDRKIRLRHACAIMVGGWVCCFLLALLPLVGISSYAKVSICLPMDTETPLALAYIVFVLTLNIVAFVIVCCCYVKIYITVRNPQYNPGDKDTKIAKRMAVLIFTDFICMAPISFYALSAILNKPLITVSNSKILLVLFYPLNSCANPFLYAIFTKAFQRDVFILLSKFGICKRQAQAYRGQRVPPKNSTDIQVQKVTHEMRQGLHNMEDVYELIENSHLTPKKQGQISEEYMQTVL
Sequence of Nuclear receptor subfamily 1 group I member 3 (Homo sapiens) (Q14994 whole entry, looked up): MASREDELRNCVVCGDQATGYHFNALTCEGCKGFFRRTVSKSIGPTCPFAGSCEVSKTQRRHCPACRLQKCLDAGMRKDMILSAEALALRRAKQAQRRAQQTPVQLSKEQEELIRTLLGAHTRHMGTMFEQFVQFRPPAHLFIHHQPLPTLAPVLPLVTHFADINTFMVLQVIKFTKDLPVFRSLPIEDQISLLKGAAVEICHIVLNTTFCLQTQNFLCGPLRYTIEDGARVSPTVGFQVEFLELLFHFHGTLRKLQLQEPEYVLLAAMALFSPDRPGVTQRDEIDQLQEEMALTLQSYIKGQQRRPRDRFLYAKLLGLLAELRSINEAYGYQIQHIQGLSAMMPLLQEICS

For `CC(C)C(=O)c1c(C(C)C)nn2ccccc12`, the Potency result in [1], in [2], in [3], in test [5], in test [6] and in test [7] was “inactive” throughout. The Potency entry in test [8], in test [9], in test [11], in test [12], in test [13] and in test [14] was “inactive” in each case. The Potency entry in test [15] and in test [16] was “inactive” in each case. For the same molecule, the Potency in test [4] is 23.7 µM (active). The activity change, positive = activation in [10] (at 42.5 µM (top of the series)) is -9.6%.
As to `CCCN[C@H]1CCc2nc(N)sc2C1`, the Potency result in test [1], in test [2], in test [3], in test [4], in test [5] and in test [17] was “inactive” in each case. Besides, the Potency entry in test [8], in test [18], in test [19], in test [11], in test [12] and in [13] was “inactive” in each case. Further, the Potency result in test [14], in [15] and in test [16] was “inactive” each time.
For `CC[C@@H](N)CO`, the Potency result in test [1], in test [2], in test [3], in [4], in [5] and in [6] was “inactive” each time. The Potency result in test [17], in test [20], in [8], in test [18], in test [19] and in test [9] was “inactive” throughout. Besides, the Potency result in test [11], in test [12], in test [13], in [14], in test [15] and in test [16] was “inactive” throughout. The activity change, positive = activation in test [10] (at 92.4 µM (top of the series)) is -0.0387%.
As to `O=C(O)c1cc(Cl)cc(Cl)c1`, the Potency result in test [1], in test [2], in test [3], in test [4], in [5] and in test [6] was “inactive” each time. Moreover, the Potency entry in test [17], in test [20], in [8], in test [18], in test [19] and in test [9] was “inactive” in each case. Also, the Potency result in test [11], in [12], in test [13], in test [14], in test [15] and in [16] was “inactive” each time. Also, the activity change, positive = activation in [10] (at 92.4 µM (top of the series)) was -3.61%.
In the case of `CCCCN(CCO)CCCC`, the Potency entry in test [1], in test [2], in [3], in [4], in test [5] and in [6] was “inactive” each time. Also, the Potency result in test [17], in [8], in test [18], in test [19], in test [9] and in test [11] was “inactive” in each case. For the same molecule, the Potency entry in test [13], in test [14], in test [15] and in test [16] was “inactive” in each case. The activity change, positive = activation in test [10] (at 92.4 µM (top of the series)) is 1.42%.
`O=Nc1ccc(Nc2ccccc2)cc1`: the Potency result in test [1], in [2], in test [3], in test [9] and in [13] was “inactive” throughout. In addition, the Potency in [4] is 17.2 µM (active); in test [5], 15.4 µM (active) and 19.3 µM (active); in test [7] it was 9.69 µM (active); in test [20] it was 55.3 µM (active); in test [19] it was 50.8 µM (active); in test [15], 5.53 µM (active) and 6.92 µM (active). For the same molecule, the Potency in test [16] was 11 µM (active) and 9.77 µM (active). Moreover, in test [10] (at 92.4 µM (top of the series)), the activity change, positive = activation was -76% (active).
For the molecule `O=C1NCC2(CCN(CCc3ccccc3)CC2)O1`, the Potency result in [1], in [2], in [3], in test [4], in test [5] and in [17] was “inactive” in each case. In addition, the Potency entry in test [20], in test [8], in [11], in test [12], in test [13] and in test [14] was “inactive” each time. In addition, the Potency entry in test [15] and in [16] was “inactive” in each case.
